Assay outcomes deposited in PubChem BioAssay by several laboratories.
The list is not random: actives were taken first. Their share in the collection is about 4.1%.
Autofluor counter: flagged as autofluorescent in microsphere protease counterscreen; 360,000 compounds, 3.1% hits; compound autofluorescence counterscreen, microsphere flow cytometry; stronger effect = higher value; fluorescence intensity (concentration not given with the values); in the data active means fluorescence intensity above about 16000; inconclusive means no clear call, values can overlap the other calls
BoNT-F LC inh: blocks Botulinum neurotoxin F light chain protease; inhibition, % at 10 µM; 360,000 compounds, 0.22% hits; Multiplex microsphere protease cleavage assay, flow cytometry; AID 588497; in the data active means inhibition above about 35%, passing the limit was not always enough; inconclusive means no clear call, values can overlap the other calls
MazEF act: MazEF (E. coli) toxin RNase activation; P0AE70; FAM/BHQ RNA-DNA oligo cleavage fluorescence, 5 h; activation, % at 20 µM; 350,000 compounds, 0.32% hits; AID 504720; in the data active means activation above about 50%
VHR inh abs: DUSP3 (human) phosphatase inhibition; P51452; recombinant VHR phosphatase, pNPP absorbance; inhibition, % at 13.3 µM; 290,000 compounds, 0.52% hits; in the data active means inhibition above about 50%
Anthrax LF prot: inhibitors of Bacillus anthracis lethal factor protease; inhibition, % at 10 µM; P15917; multiplex microsphere protease cleavage assay, LF; 360,000 compounds, 0.12% hits; AID 588501
Target sequence (P15917 whole entry, looked up): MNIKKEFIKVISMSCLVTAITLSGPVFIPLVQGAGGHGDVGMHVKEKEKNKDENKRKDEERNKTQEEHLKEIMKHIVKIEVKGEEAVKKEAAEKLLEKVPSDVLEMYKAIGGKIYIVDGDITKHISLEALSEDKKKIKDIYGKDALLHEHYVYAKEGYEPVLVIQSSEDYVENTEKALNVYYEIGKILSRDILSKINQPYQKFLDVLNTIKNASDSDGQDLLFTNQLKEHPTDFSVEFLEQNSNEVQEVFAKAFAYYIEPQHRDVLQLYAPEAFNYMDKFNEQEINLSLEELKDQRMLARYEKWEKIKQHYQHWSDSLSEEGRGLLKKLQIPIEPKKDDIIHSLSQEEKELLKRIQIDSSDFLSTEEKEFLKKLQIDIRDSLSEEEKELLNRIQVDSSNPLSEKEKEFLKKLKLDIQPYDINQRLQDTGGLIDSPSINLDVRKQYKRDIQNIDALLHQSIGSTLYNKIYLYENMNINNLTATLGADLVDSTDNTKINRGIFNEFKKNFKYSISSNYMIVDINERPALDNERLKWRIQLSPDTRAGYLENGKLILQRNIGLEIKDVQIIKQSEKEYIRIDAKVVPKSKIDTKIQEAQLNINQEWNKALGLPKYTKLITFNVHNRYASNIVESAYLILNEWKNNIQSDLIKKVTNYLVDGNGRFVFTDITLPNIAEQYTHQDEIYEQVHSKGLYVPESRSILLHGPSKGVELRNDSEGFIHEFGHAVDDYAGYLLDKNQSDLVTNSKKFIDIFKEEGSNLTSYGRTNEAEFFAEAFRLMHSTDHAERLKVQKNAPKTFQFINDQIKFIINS
BoNT A protease: BoNT A light chain protease inhibition; 360,000 compounds, 0.17% hits; multiplex microsphere protease substrate cleavage, flow cytometry; inhibition, % at 10 µM; AID 588499
Hits are given with their value. Unless noted, no stated cut-off is given here; in the data, active means inhibition above about 30%; inconclusive means no clear call, values can overlap the other calls; inactive means below that.

How did O=C(Nc1ccccc1-c1nnc(SCc2ccc(Cl)cc2)o1)c1ccccc1 do in these assays?
Autofluor counter: 22262; BoNT-F LC inh: inactive; MazEF act: inactive; VHR inh abs: inactive; Anthrax LF prot: inactive; BoNT A protease: inactive

What do the screens show for `COc1cccc(CN2CCC2(C)C(=O)NCCc2ccccn2)c1OC` (stereo not drawn)?
Autofluor counter: inactive; BoNT-F LC inh: inactive; Anthrax LF prot: inactive; BoNT A protease: inactive

How did CCCCOc1ccc(/C(O)=C(\C#N)c2nc3ccccc3[nH]2)cc1 do in these assays?
Autofluor counter: inactive; BoNT-F LC inh: 42; MazEF act: inactive; VHR inh abs: inactive; Anthrax LF prot: inactive; BoNT A protease: inactive

What do the screens show for `CCOC(=O)c1ccc(-c2ccc(N3C(c4cccc(OC)c4)=Cc4ccc(F)cc4C3CC(C)=O)cc2)cc1F` (stereo not drawn)?
Autofluor counter: inactive; BoNT-F LC inh: inactive; Anthrax LF prot: inactive; BoNT A protease: inactive

What do the screens show for `CCOC(=O)CCC(=O)Nc1ccccc1C(N)=O`?
Autofluor counter: 22534; BoNT-F LC inh: inactive; MazEF act: inactive; VHR inh abs: inactive; Anthrax LF prot: inactive; BoNT A protease: inconclusive

What do the screens show for `O=C(NCCCN1CCC(Cc2ccccc2)CC1)C1CC(=O)N(C2CCCCCC2)C1` (stereo not drawn)?
Autofluor counter: 20812; BoNT-F LC inh: inactive; MazEF act: inactive; VHR inh abs: inactive; Anthrax LF prot: inactive; BoNT A protease: inactive

What do the screens show for `CC1CC(=O)N(CC(=O)Nc2ccc3c(c2)OCCO3)c2ccccc2S1` (stereo not drawn)?
Autofluor counter: 16421; BoNT-F LC inh: inactive; MazEF act: inactive; VHR inh abs: inactive; Anthrax LF prot: inactive; BoNT A protease: inactive

What do the screens show for `CC1(C2CC(=O)c3c(O)ccc(O)c3C2)OCCO1` (stereo not drawn)?
Autofluor counter: inactive; BoNT-F LC inh: inactive; MazEF act: inactive; Anthrax LF prot: inactive; BoNT A protease: inactive

Results for CCn1c(C)nc2c(=O)oc3ccccc3c21 ?
Autofluor counter: 21816; BoNT-F LC inh: inactive; MazEF act: inactive; VHR inh abs: inactive; Anthrax LF prot: inactive; BoNT A protease: inactive

How did COc1ccccc1COCC(O)CNCC1(N2CCCCC2)CCCCC1 (stereo not drawn) do in these assays?
Autofluor counter: 22309; BoNT-F LC inh: inactive; MazEF act: inactive; VHR inh abs: inactive; Anthrax LF prot: inactive; BoNT A protease: inactive

How did CCOC(=O)c1c(CN2CCC(C)CC2)oc2ccc(OC)cc12 do in these assays?
Autofluor counter: 20393; BoNT-F LC inh: inactive; MazEF act: inactive; VHR inh abs: inactive; Anthrax LF prot: inactive; BoNT A protease: inactive

Results for COc1cc2c(cc1OC)C(c1ccccc1[N+](=O)[O-])=NCC2 ?
Autofluor counter: inactive; BoNT-F LC inh: inactive; Anthrax LF prot: inactive; BoNT A protease: inactive

How did COc1cc2nc(N3CCNCC3)nc(N)c2cc1OC do in these assays?
Autofluor counter: 17344; BoNT-F LC inh: inactive; MazEF act: inactive; VHR inh abs: inactive; Anthrax LF prot: inactive; BoNT A protease: inactive

How did CCC(C)NC(=O)COc1ccc(Br)c(C)c1 (stereo not drawn) do in these assays?
Autofluor counter: 20456; BoNT-F LC inh: inactive; MazEF act: inactive; VHR inh abs: inactive; Anthrax LF prot: inactive; BoNT A protease: inactive

What do the screens show for `CCOc1ccc(N(CC(=O)NCc2cccc(OC)c2)S(=O)(=O)c2c(C)noc2C)cc1`?
Autofluor counter: inconclusive; BoNT-F LC inh: inconclusive; MazEF act: inactive; VHR inh abs: inactive; Anthrax LF prot: inconclusive; BoNT A protease: inactive

How did COc1cc(C2CC(=O)N(CC(=O)NCC3CCCO3)c3ccccc3S2)cc(OC)c1OC (stereo not drawn) do in these assays?
Autofluor counter: inactive; BoNT-F LC inh: inactive; MazEF act: inactive; VHR inh abs: inactive; Anthrax LF prot: inactive; BoNT A protease: inactive

What do the screens show for `O=C(NCc1ccco1)c1cc(C(=O)C2CC2)c[nH]1`?
Autofluor counter: 21145; BoNT-F LC inh: inactive; MazEF act: inactive; VHR inh abs: inactive; Anthrax LF prot: inactive; BoNT A protease: inconclusive

Results for COc1ccc(C(CNC(=O)c2cc(C)oc2C)N2CCOCC2)cc1 (stereo not drawn) ?
Autofluor counter: 16136; BoNT-F LC inh: inactive; MazEF act: inactive; VHR inh abs: inactive; Anthrax LF prot: inactive; BoNT A protease: inactive

How did CC(c1ccccc1)N1CNc2c(c(=O)n(C)c(=O)n2C)C1 (stereo not drawn) do in these assays?
Autofluor counter: inactive; BoNT-F LC inh: inactive; MazEF act: inactive; VHR inh abs: inactive; Anthrax LF prot: inactive; BoNT A protease: inactive

What do the screens show for `CCCNC(=O)c1ccccc1C(=O)NCCC`?
Autofluor counter: inactive; BoNT-F LC inh: inactive; MazEF act: inactive; VHR inh abs: inactive; Anthrax LF prot: inactive; BoNT A protease: inactive

What do the screens show for `CCN1C[C@@H]2[C@@H]3C(=O)N(C)C(=O)[C@@H]3[C@](Cc3ccccc3)(C1=O)N2C(=O)c1ccccc1`?
Autofluor counter: inactive; BoNT-F LC inh: inactive; MazEF act: inactive; Anthrax LF prot: inactive; BoNT A protease: inactive

Results for O=C1CCCC/C1=C\Nc1ccccc1C(=O)O ?
Autofluor counter: 19879; BoNT-F LC inh: inactive; MazEF act: inactive; VHR inh abs: inactive; Anthrax LF prot: inactive; BoNT A protease: inactive

Results for CCOc1ccc(C(CC(=O)O)NC(=O)c2ccco2)cc1 (stereo not drawn) ?
Autofluor counter: 19729; BoNT-F LC inh: inactive; MazEF act: inactive; VHR inh abs: inactive; Anthrax LF prot: inactive; BoNT A protease: inconclusive

How did CCOc1ccc(NC(=O)C2CC=CCC2C(=O)O)cc1 (stereo not drawn) do in these assays?
Autofluor counter: 22332; BoNT-F LC inh: inactive; MazEF act: inactive; VHR inh abs: inactive; Anthrax LF prot: inactive; BoNT A protease: inactive

Results for O=C(NC1(C(F)(F)F)NC(=O)N(c2ccc(F)c(Cl)c2)C1=O)c1ccncc1 (stereo not drawn) ?
Autofluor counter: 23968; BoNT-F LC inh: inactive; MazEF act: inactive; VHR inh abs: inactive; Anthrax LF prot: inactive; BoNT A protease: inactive

How did Cc1ccc(C(=O)Nc2ccccc2C(=O)O)cc1S(=O)(=O)NC1CCCCC1 do in these assays?
Autofluor counter: inactive; BoNT-F LC inh: inactive; MazEF act: inactive; VHR inh abs: inactive; Anthrax LF prot: inactive; BoNT A protease: inactive

What do the screens show for `Cc1ccc([C@H]2N[C@]3(CCCN(Cc4ccc(Cl)cc4)C3=O)[C@H]3C(=O)N(Cc4ccccc4)C(=O)[C@@H]23)cc1`?
Autofluor counter: inactive; BoNT-F LC inh: inactive; MazEF act: inactive; Anthrax LF prot: inactive; BoNT A protease: inactive

Results for Cc1csc2nc(O)c(C(=O)NC3CCCCCC3)c(=O)n12 ?
Autofluor counter: 18119; BoNT-F LC inh: inactive; MazEF act: inactive; Anthrax LF prot: inactive; BoNT A protease: inactive

What do the screens show for `CCCCN1C(=O)C(=O)NC[C@@H]1CC1CCCCC1`?
Autofluor counter: inactive; BoNT-F LC inh: inactive; Anthrax LF prot: inactive; BoNT A protease: inactive

Results for CCC(C(=O)NCC1CCCO1)N(C(=O)CNS(=O)(=O)c1ccccc1)c1ccc(F)cc1 (stereo not drawn) ?
Autofluor counter: inactive; BoNT-F LC inh: inactive; MazEF act: inactive; VHR inh abs: inactive; Anthrax LF prot: inactive; BoNT A protease: inactive
